Assay [1] in a line: High Content Imaging Cell-Based qHTS for Inhibitors of the mTORC1 Signaling Pathway in MEF Cells (AID 2667).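 Note: Tsc2-/- p53-/- MEFs stably re-expressing wild-type Tsc2 exposed 24 h.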 The note with it: series mostly up to 38.3 µM. Summed up: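 Immunofluorescence for rpS6 phosphorylation in MEFs of Tsc2-/-, p53-/- background rescued with WT Tsc2. Compound exposure lasted 24 hrs. Inhibition was scored against rapamycin-treated control wells.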
For orientation: In qHTS, concentration-response curves come from the screen itself.

A short description of assay [2]: Cytometry Cell-Based qHTS for Inhibitors of the mTORC1 Signaling Pathway in MEF cells (AID 2668).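 Note: Tsc2-/- p53-/- mouse embryonic fibroblasts stably re-expressing wild-type Tsc2; percent cells positive for phospho-rpS6 Ser235/236 relative to propidium iodide stain.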 Conditions: mTORC1 pathway readout; series mostly up to 38.3 µM. Summed up: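 MEFs (Tsc2-/-, p53-/- stably expressing WT Tsc2) treated 24 h at 37 degree Celsius, fixed, stained with Alexa-488 anti-phospho-rpS6 Ser235/236 and propidium iodide; Acumen laser scanning. Reported as % positive cells, phospho-S6 normalized to PI.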

Assay [3] is described as follows: Validation screen for inhibitors of Lassa infection (AID 463096; calls by dose curve). The note with it: Lassa virus infection, cell-based; series mostly up to 46.1 µM.
A short description of assay [4]: Validation screen for small molecules that induce DNA re-replication in MCF 10A normal breast cells (AID 463097). Note: nearly all actives have a fitted effect of over 60% in size. The note with it: MCF 10A cells, DNA re-replication phenotype imaging; series mostly up to 46.1 µM. Summed up: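 MCF 10A cells exposed to compound 48 hr at 37 C, 5% CO2, then Hoechst-stained 40 min. Laser-scanning imaging of nuclear DNA content (405 nm ex, 500-530 nm em); re-replication scored as rise in nuclei with elevated fluorescence intensity.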

Assay [5] deals with Ubiquitin carboxyl-terminal hydrolase 2 (Homo sapiens) (UniProt O75604). Put plainly: qHTS Validation Assay for Inhibitors of Ubiquitin-specific Protease USP2a Using CHOP2 as the Reporter (AID 463106). Note: potency is the fitted concentration of half-maximal effect. The note with it: USP2a cleavage of CHOP2 reporter, enzymatic; series mostly up to 38.3 µM. In outline:
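10nM USP2 core + cpd, 30min RT; add 25nM Ub-CHOP2/25nM substrate; 60min RT; FI 485/531nm. Buffer Tris pH 8.0, CaCl2, BME, CHAPS. Norm. to NEM = 100% inhibition; time-zero read flags fluorescent artifacts.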

The target of assay [6] is DNA polymerase III PolC-type (Bacillus subtilis (strain 168)) (UniProt P13267). Description: qHTS Validation Assay for the Inhibitors of DNA Replication in Gram-Positive Bacteria (AID 485295).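 Note: PicoGreen fluorescence of double-stranded DNA made on primed circular M13 template.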 Conditions: Gram-positive bacterial DNA replication assay; series mostly up to 57.1 µM. Summed up:
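Reconstituted B. subtilis Pol III holoenzyme (PolC, beta clamp, SSB, primase) preincubated with compound, then M13Gori single-stranded circular template with dNTPs/NTPs added; room temperature reaction. Stopped with EDTA/PicoGreen; dsDNA fluorescence read, EDTA as full-inhibition control.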

Assay [7] deals with Tumor susceptibility gene 101 protein (Homo sapiens) (UniProt Q99816). Description: qHTS Validation Assay for Iinhibitors of HIV-1 Budding by Blocking the Interaction of PTAP/TSG101 (AID 485342; calls by dose curve). The note with it: TSG101-PTAP binding, fluorescence polarization, 4-point titration; series mostly up to 115 µM. In outline: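 Tsg101 binding domain (10 uM) with FITC-labeled PTAP peptide (50 nM) in HEPES pH 7.5 buffer, 20 min at r.t. with compounds. Binding measured by fluorescence polarization.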
Chain of Tumor susceptibility gene 101 protein (Homo sapiens) (Q99816 whole entry, looked up, the tested form may be a part): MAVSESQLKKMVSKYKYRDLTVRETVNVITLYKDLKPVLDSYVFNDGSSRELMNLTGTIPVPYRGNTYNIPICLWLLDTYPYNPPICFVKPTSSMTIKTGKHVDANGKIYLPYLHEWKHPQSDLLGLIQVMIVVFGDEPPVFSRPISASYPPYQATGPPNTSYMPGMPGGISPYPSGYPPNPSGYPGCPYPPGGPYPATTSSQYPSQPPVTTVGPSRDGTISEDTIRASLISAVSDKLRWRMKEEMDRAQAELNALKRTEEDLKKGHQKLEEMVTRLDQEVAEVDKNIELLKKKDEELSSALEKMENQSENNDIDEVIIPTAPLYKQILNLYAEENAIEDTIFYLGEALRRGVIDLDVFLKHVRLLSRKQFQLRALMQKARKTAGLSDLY

Assay [8] can be described thus: qHTS Validation Assay to Find Inhibitors of Chronic Active B-Cell Receptor Signaling (AID 485345; active = well fitted curve in the direction sought with a large enough effect in the main read-out, with a control signal flat, not every such curve was filed as active). The note with it: ABC-DLBCL cells, chronic BCR signaling reporter, CBG luciferase; series mostly up to 46.1 µM. In outline:
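Read-out: ratio of filter-corrected green (IkappaBalpha fusion) to red (native) luciferase signal in doxycycline-induced TMD8 cells after 4 h at 37C. Titration spanned 46 uM–3 nM; Data were normalised to basal cells and 10 uM MG-132 wells.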

For assay [9], the target named is Beta-2 adrenergic receptor (Homo sapiens) (UniProt P07550). Put plainly: qHTS validation assay of beta-arrestin-biased ligands of beta2-adrenergic receptor (AID 485366). Conditions: cell-based beta-arrestin recruitment to ADRB2, qHTS; series mostly up to 46.1 µM. Summed up: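 Tango cells expressing recombinant beta2-AR and beta-arrestin with tTA-driven luciferase, in DMEM with 1% FBS. Compounds were titrated up to 46 microM for 18 hr at 37 degrees C. Luminescence was read 15 min after substrate; curves were fitted and class-assigned.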
Chain of Beta-2 adrenergic receptor (Homo sapiens) (P07550 whole entry, looked up): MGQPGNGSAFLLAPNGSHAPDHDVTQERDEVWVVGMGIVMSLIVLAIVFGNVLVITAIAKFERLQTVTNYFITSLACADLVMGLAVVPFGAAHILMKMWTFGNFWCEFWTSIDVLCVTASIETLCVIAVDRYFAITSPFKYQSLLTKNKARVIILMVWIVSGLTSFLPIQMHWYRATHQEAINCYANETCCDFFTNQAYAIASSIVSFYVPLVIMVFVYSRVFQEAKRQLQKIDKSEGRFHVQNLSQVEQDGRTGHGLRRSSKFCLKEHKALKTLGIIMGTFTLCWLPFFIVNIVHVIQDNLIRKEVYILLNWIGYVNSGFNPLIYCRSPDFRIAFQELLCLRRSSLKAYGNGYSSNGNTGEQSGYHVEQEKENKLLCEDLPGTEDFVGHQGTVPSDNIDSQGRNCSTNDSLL

Assay [10] deals with ATP-dependent 6-phosphofructokinase (Trypanosoma brucei brucei) (UniProt O15648). Description: qHTS Validation Assay to Find Inhibitors of T. brucei phosphofructokinase (AID 485368). Conditions: T. brucei PFK enzyme assay, qHTS 7-point titration; series mostly up to 57.5 µM. In outline:
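Activity was read as ADP production by luminescence (ADP-Glo) after 45 min at room temperature. The enzyme was 1.25nM PFK in 0.1M TEA pH 8.0 with 0.5 mM F6P, 0.1mM ATP and 5 mM MgCl2. Compounds were titrated up to 57 uM and % activity normalized to no-enzyme and full-enzyme controls.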

Records with an inconclusive call do not appear. The source made the active and inactive calls. Unless noted, calls come from the whole dose curve; as a rule, active = well fitted curve in the direction sought with a large enough effect; inconclusive = small, poorly fitted or top-dose-only effect, or another doubt; inactive = no such curve, though single readings can be large; an effect the other way counts as inactive or inconclusive.

Chain of DNA polymerase III PolC-type (Bacillus subtilis (strain 168)) (P13267 whole entry, looked up): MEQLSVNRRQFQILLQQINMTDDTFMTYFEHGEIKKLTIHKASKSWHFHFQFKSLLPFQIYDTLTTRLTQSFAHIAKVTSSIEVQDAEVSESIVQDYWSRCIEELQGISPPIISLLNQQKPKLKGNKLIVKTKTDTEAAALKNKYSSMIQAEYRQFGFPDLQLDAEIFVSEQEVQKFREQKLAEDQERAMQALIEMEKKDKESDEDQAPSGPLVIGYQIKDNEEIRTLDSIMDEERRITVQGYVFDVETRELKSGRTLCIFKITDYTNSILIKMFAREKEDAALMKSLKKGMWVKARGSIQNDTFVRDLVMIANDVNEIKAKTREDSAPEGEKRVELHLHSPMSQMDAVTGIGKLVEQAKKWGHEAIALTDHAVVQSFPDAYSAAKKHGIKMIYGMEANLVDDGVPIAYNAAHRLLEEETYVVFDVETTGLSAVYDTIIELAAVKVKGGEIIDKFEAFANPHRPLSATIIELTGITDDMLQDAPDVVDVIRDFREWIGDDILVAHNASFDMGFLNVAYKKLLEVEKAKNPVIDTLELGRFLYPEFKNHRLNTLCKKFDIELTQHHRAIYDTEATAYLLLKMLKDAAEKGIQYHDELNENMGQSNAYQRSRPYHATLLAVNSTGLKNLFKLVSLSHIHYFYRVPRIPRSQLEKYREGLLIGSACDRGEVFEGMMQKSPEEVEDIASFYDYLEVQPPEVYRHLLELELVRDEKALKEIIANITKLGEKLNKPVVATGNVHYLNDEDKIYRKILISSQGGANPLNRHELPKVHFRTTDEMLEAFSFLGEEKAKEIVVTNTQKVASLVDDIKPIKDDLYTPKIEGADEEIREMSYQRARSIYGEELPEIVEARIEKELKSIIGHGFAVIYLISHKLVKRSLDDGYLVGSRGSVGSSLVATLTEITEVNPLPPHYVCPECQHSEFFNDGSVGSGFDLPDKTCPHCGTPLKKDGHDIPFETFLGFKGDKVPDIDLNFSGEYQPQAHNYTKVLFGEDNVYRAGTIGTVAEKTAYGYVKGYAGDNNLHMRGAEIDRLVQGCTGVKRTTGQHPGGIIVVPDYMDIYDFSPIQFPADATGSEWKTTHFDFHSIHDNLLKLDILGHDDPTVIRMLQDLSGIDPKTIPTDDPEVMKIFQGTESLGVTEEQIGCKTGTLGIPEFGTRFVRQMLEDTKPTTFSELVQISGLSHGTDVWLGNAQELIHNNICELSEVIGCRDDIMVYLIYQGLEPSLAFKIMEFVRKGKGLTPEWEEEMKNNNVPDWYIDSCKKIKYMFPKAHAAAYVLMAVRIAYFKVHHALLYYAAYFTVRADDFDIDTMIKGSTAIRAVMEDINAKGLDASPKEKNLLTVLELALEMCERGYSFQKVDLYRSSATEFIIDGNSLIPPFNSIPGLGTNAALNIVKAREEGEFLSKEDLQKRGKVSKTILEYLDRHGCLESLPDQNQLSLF
Chain of ATP-dependent 6-phosphofructokinase (Trypanosoma brucei brucei) (O15648 whole entry, looked up): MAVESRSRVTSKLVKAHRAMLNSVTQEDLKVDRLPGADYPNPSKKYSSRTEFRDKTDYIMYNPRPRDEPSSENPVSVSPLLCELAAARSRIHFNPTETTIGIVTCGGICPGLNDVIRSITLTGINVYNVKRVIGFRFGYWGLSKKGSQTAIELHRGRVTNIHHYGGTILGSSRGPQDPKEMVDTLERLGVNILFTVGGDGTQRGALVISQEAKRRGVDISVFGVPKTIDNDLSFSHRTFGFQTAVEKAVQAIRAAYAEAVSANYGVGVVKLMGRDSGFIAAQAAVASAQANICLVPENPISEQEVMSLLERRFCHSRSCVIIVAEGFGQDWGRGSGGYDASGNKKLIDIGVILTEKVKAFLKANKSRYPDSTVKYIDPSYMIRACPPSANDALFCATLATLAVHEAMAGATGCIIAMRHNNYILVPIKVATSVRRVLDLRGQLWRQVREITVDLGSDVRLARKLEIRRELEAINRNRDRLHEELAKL
Chain of Ubiquitin carboxyl-terminal hydrolase 2 (Homo sapiens) (O75604 whole entry, looked up): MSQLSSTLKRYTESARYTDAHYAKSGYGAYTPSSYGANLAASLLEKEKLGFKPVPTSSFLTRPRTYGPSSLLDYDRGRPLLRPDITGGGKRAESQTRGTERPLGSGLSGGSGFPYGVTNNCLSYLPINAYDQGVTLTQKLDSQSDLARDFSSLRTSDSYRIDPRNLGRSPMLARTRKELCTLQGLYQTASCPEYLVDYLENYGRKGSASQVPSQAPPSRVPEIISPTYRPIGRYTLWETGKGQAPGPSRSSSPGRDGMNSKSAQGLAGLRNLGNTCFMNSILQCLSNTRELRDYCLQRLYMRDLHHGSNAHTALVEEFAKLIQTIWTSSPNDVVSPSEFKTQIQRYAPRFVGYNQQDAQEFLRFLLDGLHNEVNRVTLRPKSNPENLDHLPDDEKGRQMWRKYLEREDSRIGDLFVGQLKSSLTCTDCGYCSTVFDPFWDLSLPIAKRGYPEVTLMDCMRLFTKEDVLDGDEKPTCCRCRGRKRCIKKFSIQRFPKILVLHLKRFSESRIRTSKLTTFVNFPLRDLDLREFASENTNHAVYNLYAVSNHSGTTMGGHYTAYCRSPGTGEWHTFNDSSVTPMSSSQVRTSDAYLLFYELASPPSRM

With `COc1cc(CC(C)N)c(OC)cc1I` (stereo unspecified), the Potency entry in assay [1], in [2], in [3], in assay [4], in assay [5] and in [6] was “inactive” in each case. Besides, the Potency result in assay [8] and in [10] was “inactive” in each case. In addition, the call in assay [7] and in [9] was inactive.
On to `C[C@H](Cc1ccc2c(c1)OC(C(=O)O)(C(=O)O)O2)NC[C@H](O)c1cccc(Cl)c1`, for which the Potency entry in [1], in assay [2], in assay [3], in assay [4], in [5] and in assay [6] was “inactive” throughout. In addition, in assay [8], the Potency result is “inactive”. For the same compound, the result in [7] was inactive.
For `Cc1[nH]c2ccc(O)cc2c1CCN`, the Potency result in assay [1], in assay [2], in assay [3], in assay [4], in [5] and in [6] was “inactive” each time. Moreover, the Potency result in assay [8] and in [10] was “inactive” each time. For the same compound, the outcome in [7] and in assay [9] was inactive.
On to `NCCc1ccc(S(=O)(=O)F)cc1`, for which the Potency entry in assay [1], in assay [2], in [3], in assay [4], in [5] and in assay [6] was “inactive” each time. Also, the Potency result in [8] and in [10] was “inactive” each time. Besides, the compound was classed as inactive in assay [7] and in [9].
As for `C[Se]C[C@H](N)C(=O)O`, the Potency result in [1], in assay [2], in [3], in assay [4], in assay [5] and in assay [6] was “inactive” in each case. Also, the Potency result in assay [8] and in assay [10] was “inactive” in each case. Besides, the compound was classed as inactive in [7] and in [9].
As to `NC(=O)c1ccc(OCC(O)CN2CC=C(c3ccc(F)cc3)CC2)cc1` (stereo unspecified), the Potency entry in [1], in [2], in assay [3], in assay [4], in [5] and in assay [6] was “inactive” throughout. The Potency entry in assay [8] and in assay [10] was “inactive” throughout. In addition, the compound was classed as inactive in assay [7] and in assay [9].
Regarding `C[N+](C)(C)CCOC(=O)CBr`, the Potency result in assay [1], in assay [2], in assay [3], in [4], in assay [5] and in [6] was “inactive” in each case. Further, the Potency entry in [8] and in assay [10] was “inactive” throughout. Further, the compound was called inactive in assay [7] and in assay [9].
Regarding `OCc1cnc[nH]1`, the Potency result in assay [1], in assay [2], in assay [3], in assay [4], in assay [5] and in assay [6] was “inactive” throughout. Also, in [8], the Potency entry was “inactive”. In addition, the compound was called inactive in [7] and in assay [9].
As to `NCCc1c[nH]c2ccc(C(N)=O)cc12`, the Potency result in assay [1], in assay [2], in assay [3], in assay [4], in assay [5] and in assay [6] was “inactive” each time. In addition, the Potency result in assay [8] and in assay [10] was “inactive” throughout. The compound was classed as inactive in assay [7] and in assay [9].
As to `NC(=O)COc1c(F)cc(SCCNS(=O)(=O)c2ccccc2)cc1F`, the Potency entry in assay [1], in [2], in [3], in assay [4], in assay [5] and in assay [6] was “inactive” throughout. The compound was classed as inactive in assay [7] and in [9].
On to `CP(=O)(O)C1=CCNCC1`, for which the Potency result in assay [1], in [2], in [3], in assay [4], in [5] and in assay [8] was “inactive” in each case. Besides, the result in [7] and in assay [9] was inactive.
For the compound `COc1ccc2[nH]cc(CCN)c2c1`, the Potency result in assay [1], in assay [2], in assay [3], in [4], in assay [5] and in [6] was “inactive” each time. Further, in [8], the Potency entry was “inactive”. Also, the result in assay [7] and in [9] was inactive.
Take `NC(CCCCCP(=O)(O)O)C(=O)O` (stereo unspecified): the Potency result in assay [1], in [2], in [3], in assay [4], in assay [5] and in [6] was “inactive” in each case. For the same compound, the Potency result in assay [8] and in assay [10] was “inactive” each time. The compound was called inactive in assay [7] and in assay [9].
In the case of `N[C@@H](CCl)C(=O)O`, the Potency entry in [1], in [2], in assay [3], in assay [4], in assay [5] and in assay [6] was “inactive” each time. The Potency entry in assay [8] and in [10] was “inactive” throughout. Besides, the call in assay [7] and in assay [9] was inactive.
With `COc1ccc(OC)c(C(O)C(C)N)c1` (stereo unspecified), the Potency result in assay [1], in assay [2], in assay [3], in assay [4], in assay [5] and in assay [6] was “inactive” each time. Further, in assay [8], the Potency entry is “inactive”. The outcome in assay [7] and in assay [9] was inactive.
For `CN(N=O)c1ccc(O)c(O)c1`, the Potency result in assay [1], in [2], in assay [3], in assay [4] and in [8] was “inactive” throughout. Moreover, the Potency in assay [5] was 4.14 µM (active). Further, the outcome in assay [7] and in [9] was inactive.
For `C[N+]1(C)CCOC(O)(c2ccc(-c3ccc(C4(O)C[N+](C)(C)CCO4)cc3)cc2)C1` (stereo unspecified), the Potency result in [1], in assay [2], in assay [3], in assay [4], in [5] and in assay [6] was “inactive” throughout. For the same compound, the Potency result in assay [8] was “inactive”. For the same compound, the result in [7] and in assay [9] was inactive.
With `COc1ccc2c(c1)C13CCCCC1C(C2)N(C)CC3` (stereo unspecified), the Potency result in assay [1], in [2], in [3], in [4], in assay [5] and in assay [6] was “inactive” each time. The Potency entry in assay [8] is “inactive”. Besides, the compound was classed as inactive in assay [7] and in assay [9].
Regarding `CCOC(=O)c1ncn2c1[C@@H]1CCCN1C(=O)c1cc(OC)ccc1-2`, the Potency entry in assay [1], in assay [2], in [3], in [4], in assay [5] and in [6] was “inactive” throughout. Besides, the Potency result in assay [8] and in assay [10] was “inactive” throughout. Further, the result in assay [7] and in [9] was inactive.
With `CN(C(=O)Cc1ccc(Cl)c(Cl)c1)C(CN1CCCC1)c1cccc(OCC(=O)O)c1` (stereo unspecified), the Potency entry in [1], in assay [2], in assay [3], in assay [4], in assay [5] and in assay [6] was “inactive” in each case. Also, the Potency entry in assay [8] and in assay [10] was “inactive” in each case. Moreover, the compound was called inactive in assay [7] and in [9].
For `C#CCN[C@H](C)Cc1ccccc1`, the Potency result in assay [1], in [2], in assay [3], in assay [4], in assay [5] and in assay [6] was “inactive” throughout. Also, the Potency entry in assay [8] and in [10] was “inactive” in each case. The compound was classed as inactive in assay [7] and in assay [9].
On to `CCCN(CCC)[C@H]1CCc2c(F)ccc(O)c2C1`, for which the Potency entry in assay [1], in assay [2], in assay [3], in assay [4], in assay [5] and in assay [6] was “inactive” throughout. In addition, the Potency result in [8] and in [10] was “inactive” each time. Further, the result in [7] and in [9] was inactive.
Take `COC(=O)N1CCN(C(=O)Cc2ccc(Cl)c(Cl)c2)C(CN2CCCC2)C1` (stereo unspecified): the Potency entry in [1], in assay [2], in assay [3], in [4], in assay [5] and in [6] was “inactive” each time. Moreover, in assay [8], the Potency result was “inactive”. The outcome in assay [7] and in assay [9] was inactive.

These data come from PubChem BioAssay (NCATS).
